MEKK2mut PB1 HTS: signal of MEK5 binding to mutant human MEKK2 PB1 domain | bead flow cytometry, Alexa488-MEK5 binding to MEKK2 mutant | percent response, % at 10 µM | actives 0.35% (n = 290,000) | AID 1530; in the data active = percent response above about 24%, passing the limit was not always enough
MEKK3 PB1 HTS: modulators (inhibitors or enhancers) of MEK5 binding to human MEKK3 PB1 domain | Q99759 | bead-based flow cytometry, Alexa488-MEK5 binding to MEKK3; actives lie on both sides; 0 = blocked by unlabeled MEK5, 100 = vehicle | binding response (% of control), % at 10 µM | actives 1.4% (n = 290,000);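 active = binding response more than 3 SD above or below the average of its plate-row segment, actives on both sides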;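 also: Alexa488 bead fluorescence after subtracting the streptavidin-only scavenger bead signal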
Target sequence (Q99759 whole entry, looked up, the tested form may be a part): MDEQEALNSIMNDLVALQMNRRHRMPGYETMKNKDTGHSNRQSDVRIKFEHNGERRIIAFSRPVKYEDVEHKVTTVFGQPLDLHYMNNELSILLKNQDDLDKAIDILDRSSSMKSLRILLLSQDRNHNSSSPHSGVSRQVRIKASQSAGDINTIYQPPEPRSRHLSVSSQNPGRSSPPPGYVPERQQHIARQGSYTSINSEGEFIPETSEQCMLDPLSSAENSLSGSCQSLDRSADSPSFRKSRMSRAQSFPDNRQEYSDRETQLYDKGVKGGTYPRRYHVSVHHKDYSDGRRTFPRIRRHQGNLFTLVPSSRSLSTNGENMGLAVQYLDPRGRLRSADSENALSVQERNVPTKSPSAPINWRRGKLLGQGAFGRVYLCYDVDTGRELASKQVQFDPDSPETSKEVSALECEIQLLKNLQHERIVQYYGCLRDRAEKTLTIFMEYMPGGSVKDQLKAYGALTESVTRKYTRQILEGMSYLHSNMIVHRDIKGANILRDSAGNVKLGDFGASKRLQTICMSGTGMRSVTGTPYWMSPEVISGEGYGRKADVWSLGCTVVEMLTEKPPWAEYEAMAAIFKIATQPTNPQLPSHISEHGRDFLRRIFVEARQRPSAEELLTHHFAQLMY
VLA-4 inh: inhibition in a human VLA-4 binding assay. P13612. VLA-4 expressing cells, ligand binding flow cytometry. inhibition, % (about 7 µM as worked out from the volumes in the protocol). actives 0.2% (n = 330,000); in the data active = inhibition above about 50%
MEKK2 WT-MEK5: raises or lowers MEK5 binding to wildtype human MEKK2 PB1 domain. Q9Y2U5. bead flow cytometry, Alexa488-MEK5 binding to MEKK2 WT; actives lie on both sides. binding response (% of control), % at 10 µM. actives 1.1% (n = 290,000); in the data active = binding response below about 67% or above about 130%
MEKK2wt confirm: raises or lowers MEK5 binding to wildtype human MEKK2, retest. bead flow cytometry, Alexa488-MEK5 binding to MEKK2 WT; actives lie on both sides. actives 2.4% (n = 5,900). shares compounds with MEKK3 PB1 HTS. binding response (% of control), % at 10 µM; in the data active = binding response below about 16% or above about 210%; inactive = in between
MEKK2mut-MEK5: signal of MEK5 binding to mutant human MEKK2, retest; shares compounds with MEKK3 PB1 HTS; bead flow cytometry, Alexa488-MEK5 binding to MEKK2 mutant; percent response, % at 10 µM; actives 2% (n = 5,900); in the data active = percent response mostly above about 71%, no sharp cut-off; inactive = mostly below about 38%;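 also: higher means compound restores mutant binding toward wildtype level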
MEKK3 confirm: confirmation of inhibitors of MEK5 binding to human MEKK3; shares compounds with MEKK3 PB1 HTS; bead flow cytometry, Alexa488-MEK5 binding to MEKK3; stronger effect = lower value; binding response (% of control), % at 10 µM; actives 1.8% (n = 5,900); AID 1894;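 active = binding response below 72% of control, or above a set upper limit, though filed actives all read lower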;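 also: 100% = DMSO only wells and 0% = binding blocked by excess unlabeled MEK5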
An asterisk follows results filed as active; i = inactive; · = not tested or not shown; [ ] = another dose, or the depositor's remark. A selection: hits, their analogues and other compounds. The true share with any hit is near 2.2%.

SMILES	MEKK2mut PB1 HTS	MEKK3 PB1 HTS	VLA-4 inh	MEKK2 WT-MEK5	MEKK2wt confirm	MEKK2mut-MEK5	MEKK3 confirm
O=C(Nn1c(O)c(C=C2N=c3ccccc3=N2)sc1=S)c1ccccc1Cl	-26	82	-9	58*[inhibitor]	66	-27	89
O=C(C[n+]1ccccc1)Nc1ccccc1Br	-16	76	-8	71	·	·	·
COc1cccc(N2CCN(C(=O)C3CCCN(c4ncnc5c4nc4n5CCCCC4)C3)CC2)c1 (configuration not stated)	-4	96	1	95	·	·	·
Cc1ccc(C(C)c2c(C)c([N+](=O)[O-])cc(C)c2[N+](=O)[O-])cn1 (configuration not stated)	3	105	-4	106	·	·	·
Cc1ccc(S(=O)(=O)N2[C@@H](c3ccc4c(c3)OCO4)C(C(=O)O)=C[C@H]2C(C)(C)C)cc1	·	·	-16	·	·	·	·
O=C(C(=O)N1CCOCC1)c1cn(CC(=O)N2CCCCC2)c2ccccc12	5	107	4	110	·	·	·
CCN1CCN(C(=S)Nc2ccc(Cl)c(Cl)c2)CC1	-3	64*[inhibitor]	-14	62*[inhibitor]	111	10	104
Cc1ccc(S(=O)(=O)N(C)C[C@@H]2Oc3ccc(NC(=O)Cn4cnnn4)cc3C(=O)N([C@@H](C)CO)C[C@H]2C)cc1	·	·	3	·	·	·	·
CNc1ccc(Br)cc(C(=O)/C=C/c2ccc3c(c2)OCO3)c1=O	-10	91	-16	66*[inhibitor]	100	1	102
COc1cccc(CC(=O)Nc2nc3ccccc3[nH]2)c1	112*	96	-40	·	109	4	105
Cc1ccc(NC(=O)c2ccc(=O)[nH]n2)cc1S(=O)(=O)Nc1ccc(SC(F)F)cc1	·	·	1	·	·	·	·
CCOC(=O)N1CCC(NC(=O)C2=CCN(S(=O)(=O)c3ccc(OC)cc3)CC2)CC1	29	128*	8	121	98	0	96
COc1cccc(-c2cc(C(=O)N3CCN(c4ncccn4)CC3)c3ccccc3n2)c1	·	·	6	·	·	·	·
CCOc1ccc(S(=O)(=O)N2CN(c3cccc(C(C)=O)c3)c3nc4ccccc4nc32)cc1	·	·	-1	·	·	·	·
CC(C)=CCC/C(C)=C/CC(C)(C)CNCCN1CCNCC1	21	119	8	163*	111	12	105
O=C(N/N=C/c1cccnc1)c1ccccc1[N+](=O)[O-]	-2	58*[inhibitor]	-5	88	99	-4	99
Cc1ccccc1C(=O)c1cccn1CC(=O)NCCN1CCN(c2cccc(C)c2C)CC1	10	104	8	144*	133	25	107
COc1ccc(-c2cc(C(=O)N/N=C(\C)c3cccnc3)c3ccccc3n2)cc1	2	105	6	102	·	·	·
COCCNC(=O)CN(C)S(=O)(=O)c1ccc2c(c1)OCCO2	-14	7.0*[inhibitor]	-13	11*[inhibitor]	104	3	106
CSc1cccc(NC(=S)N2CCC(N(C)C(C)C)CC2)c1	-12	50*[inhibitor]	12	63	102	-4	101
O=C(CSc1nc2ccccc2[nH]1)Nc1nc(-c2ccc(Br)cc2)cs1	1	173*	-1	116	99	-8	103
CSc1ccc(S(=O)(=O)Nc2ccc(OCC(=O)N3CCOCC3)cc2)cc1	-4	100	7	101	·	·	·
O=C(COc1ccccc1-c1ccccc1)NCc1cccc(Cl)c1	27	111	4	147*	99	-6	99
Cc1nnc(SCC(=O)Nc2cc(S(C)(=O)=O)ccc2Cl)n1Cc1ccccc1	-1	96	-1	94	·	·	·
Cc1ccc2[nH]c(C(=O)N3CCCCC3)cc2c1	1	100	31	103	·	·	·
SMILES	MEKK2mut PB1 HTS	MEKK3 PB1 HTS	VLA-4 inh	MEKK2 WT-MEK5	MEKK2wt confirm	MEKK2mut-MEK5	MEKK3 confirm
Cc1ccc(C2C(C#N)=C(N)Oc3n[nH]c(-c4cccs4)c32)cc1 (configuration not stated)	-2	91	-328	96	·	·	·
COc1ccc(-c2csc(N(CCCN(C)C)C(=O)c3ccc(Br)cc3)n2)cc1	11	110	4	142*	135	16	103
CCOC(=O)c1cc(C)sc1/N=C/C1=C(O)CCCC1=O	1	131*	5	108	107	9	109
Cn1cccc1CC(=O)NNC(=O)Nc1ccc(F)cc1	-1	147*	-1	109	106	10	105
CCCc1cc(=O)c2ccc(OC/C(C)=N/O)cc2o1	0	102	21	102	·	·	·
COc1ccc(NC(=O)CSCc2cc(=O)n3c(C)csc3n2)cc1	3	98	5	102	·	·	·
COC(=O)Cn1c(=NC(=O)c2ccc(OC)cc2)sc2cc(OC)ccc21	4	98	0	102	·	·	·
Cc1c(OC(C)C(=O)NCC2CCC(C(=O)O)CC2)ccc2c(-c3ccccc3)cc(=O)oc12 (configuration not stated)	4	103	-1	106	·	·	·
CC(=O)c1cc(C#N)c(SCc2ccc([N+](=O)[O-])cc2)nc1C	-4	104	-2	99	·	·	·
COc1ccc(-c2cc(-c3nnc(COC(=O)CC4CCCC4)o3)c3ccccc3n2)cc1OC	0	135*	-7	93	95	-9	99
COc1cc(OC)c2c(-c3ccccc3)cc(=O)oc2c1C(CC(=O)N1CCOCC1)c1ccc2c(c1)OCO2 (configuration not stated)	3	127	·	144*	106	0	100
C=CCc1ccc(OCCCOc2ccc(C)c(C)c2)c(OC)c1	-10	80*[inhibitor]	9	91	99	-6	99
